# From publication PMC4552634, “A New Set of Chemical Starting Points with Plasmodium falciparum Transmission-Blocking Potential for Antimalarial Drug Discovery” (PLoS ONE, 2015)
# In all, about 13,000 compounds went through this assay and about 3,200 (25%) showed an effect of 50% or more. The list shows a part of the results.
# Test system: P. falciparum stage V gametocytes
# Design: BacTiter-Glo ATP luminescence viability of purified stage V gametocytes in 384-well plates, per cent inhibition versus DMSO
# Conditions: 48 h, 5 µM; inhibitor
row,SMILES,% Inhibition [%]
1,CCc1ccc(CN(Cc2ccc(C)cc2)Cc2ccc(NC(C)=O)cc2)cc1 [TCMDC-140034],13.22
2,Cc1cc(OCCCN2CCN(CCN3CCOCC3)CC2)ccc1NC(=O)COc1ccc(Cl)cc1C(=O)c1cc(Cl)cc(C#N)c1 [TCMDC-135999],30.59
3,Cl.O=C(Oc1ccc(C2CNCCc3c2cc(OC(=O)c2ccc(O)cc2)c(OC(=O)c2ccc(O)cc2)c3Cl)cc1)c1ccc(O)cc1 (stereo not drawn) [TCMDC-141978],49.99
4,COc1ccc2nccc([C@@H](O)CN3CCC(NC(=O)c4ccc(CN5CCN(c6cccc(C)c6)CC5C)cc4)CC3)c2c1 (stereo partly drawn) [TCMDC-140999],-29.97
5,CC(=O)Nc1cccc(C(=O)Nc2ccc(-c3cccc(-c4nc5ccc(F)cc5[nH]4)c3)cc2)c1 [TCMDC-132135],-4.902
6,CCc1c[nH]c2c(N3CCCCS3(=O)=O)cc(C(=O)N[C@@H](Cc3ccccc3)[C@H](O)CNCc3cccc(OC)c3)cc12 [TCMDC-134127],-6.303
7,Clc1ccc(OCCC2CCN(CCCCCCN3CCCCC3)CC2)cc1Cl [TCMDC-138982],100.1
8,COc1ccc2nccc([C@@H](O)CN3CCC(NC(=O)/C(=C/c4ccccc4)c4ccc(-c5ccccc5)cc4)CC3)c2c1 [TCMDC-141115],0.831
9,O=C(NC1CCN(Cc2ccccc2)CC1)c1cccc(-c2nc3ccc(Cl)cc3[nH]2)c1 [TCMDC-140425],27.77
10,CC(C)Cc1nc(N2CCOCC2)c2nnn(Cc3ccccc3)c2n1 [TCMDC-124394],7.117
11,Cn1c(NC(=O)CCCCCNC(=O)c2ccc(O)c(-c3ccc(Cl)c(Cl)c3)c2)nc2ccccc21 [TCMDC-140880],4.339
12,N#Cc1ccc(N[C@@H](CC2CCCCC2)C(=O)NCc2cc(F)c(F)cc2F)c2ccccc12 [TCMDC-136630],-9.58
13,CCCN1CCC(c2c[nH]c3ccc(NC(=O)Nc4cccc(Cl)c4Cl)cc23)CC1 [TCMDC-139182],-83.82
14,O=C(c1cncc(-c2ccccc2)c1)N(Cc1cncn1Cc1ccccc1F)CC1CC1 [TCMDC-132464],14.15
15,CC(C)Nc1nc(NC2CCCCC2)nc(N2CCCCCCC2)n1 [TCMDC-139688],-95.56
16,Cc1cccc(CNc2nc(C)cc(N[C@@H](Cc3ccccc3)C(=O)NCCOc3ccccc3)n2)c1 [TCMDC-134888],18.91
17,O=C(Nc1ccc2oc(-c3ccc(Cl)cc3Cl)nc2c1)c1ccc([N+](=O)[O-])o1 [TCMDC-123753],49.41
18,O=C(O)C[C@H](NC(=O)[C@@H]1CCCN1C(=O)c1cccc(-c2ccc(Cl)c(Cl)c2)c1)C(=O)O [TCMDC-140511],4.214
19,CCN(CCCN1CCCCC1)c1cc(C)nc(Nc2ccc(C)cc2C(F)(F)F)n1 [TCMDC-132444],-24.78
20,CCc1c[nH]c2c(N3CCCCC3=O)cc(C(=O)N[C@@H](Cc3ccccc3)[C@H](O)CNCc3cccc(OC)c3)cc12 [TCMDC-134156],3.442
21,CCN(CCCN1CCCCC1)c1cc(C)nc(Nc2ccc(Br)cc2F)n1 [TCMDC-132428],4.971
22,CCN1CCN(CCCCNc2c3ccccc3nc3ccccc23)CC1 [TCMDC-137570],80.96
23,CC[C@H]1CN2CC[C@@H]1C[C@H]2[C@H](O)c1cc(N2CCC(CO)CC2)nc2ccc(OC)cc12 [TCMDC-141418],34.66

row,SMILES,% Inhibition [%]
1,CN(C)Cc1ccc(-c2ccc3ccnc(N)c3c2)cc1 [TCMDC-136790],60.33
2,CC(C)c1ccc(NC(=O)c2cccc(CN3CCCN(Cc4cccc(C#N)c4)CC3)c2)cc1 [TCMDC-135975],18.13
3,O=C(O)C(F)(F)F.OCC1CCN(Cc2ccc(-c3ccc(-c4nc5cc(C(F)(F)F)ccc5[nH]4)s3)cc2)CC1 [TCMDC-133120],54.7
4,COc1ccc(CCn2c(=N)c(C(=O)NCc3cccnc3)cc3c(=O)n4cccc(C)c4nc32)cc1 [TCMDC-124470],92
5,CCCn1c(SCC(=O)Nc2cc(Cl)ccc2Cl)n[nH]c1=O [TCMDC-123548],-15.86
6,COc1cc(F)c2nccc([C@@H](O)CN3CCC(NCc4ccc5c(n4)NC(=O)CS5)C(F)C3)c2c1 (stereo partly drawn) [TCMDC-141805],-13.4
7,CN(C)CCCc1cc(NC(=O)Nc2cccc(Cl)c2Cl)ccc1I [TCMDC-139132],-49.28
8,O=C(COc1ccc(C(=O)c2ccccc2)cc1)Nc1nccs1 [TCMDC-124432],-13.79
9,COCCNCc1cccc(-c2ccc3c(Nc4ccc(Oc5cccnc5)cc4)ccnc3c2)c1 [TCMDC-138487],75
10,CCCc1ccc(NC(=O)c2ccc(CN3CCCN(Cc4cccc(O)c4)CC3)cc2)cc1 [TCMDC-136421],2.458
11,O=C(Cn1c(CCc2cccc(F)c2F)nc(=O)c2ccccc21)N(CCN1CCCC1)Cc1ccc(-c2ccc(C(F)(F)F)cc2)cc1 [TCMDC-141059],66.66
12,CC1CN(CC(O)Cn2c3ccc(Br)cc3c3cc(Br)ccc32)CC(C)O1 (stereo not drawn) [TCMDC-124072],94.88
13,CC[C@H]1CN2CCc3c([nH]c4ccccc34)[C@@H]2C[C@@H]1CC1c2cc(OC)c(OC)cc2CCN1C (stereo partly drawn) [TCMDC-142011],-85.21
14,CCn1cc(CN2CCCC(C(=O)Nc3ccc(-c4nc5ccccc5[nH]4)cc3)C2)c(C)n1 (stereo not drawn) [TCMDC-124673],-63.8
15,CC(=O)Oc1c(C2CCN(CCCCNC(=O)c3ccc(NC(=O)c4ccc(Cl)cc4)cc3)CC2)ccc2ccccc12 [TCMDC-138657],89.12
16,CC(C)N1CCC(N(Cc2ccc(-c3ccc(C(F)(F)F)cc3)cc2)C(=O)Cn2c(CCc3cccc(F)c3F)cc(=O)c3c2CCC3)CC1 [TCMDC-141280],120.6
17,O=c1cc(NCCCNCc2ccccc2-c2ccccc2)[nH]c2ccccc12 [TCMDC-139450],-0.2545
18,Cc1ccc([N+](=O)[O-])cc1NC(=O)N(CC(O)c1ccccc1)C1CCCCC1 (stereo not drawn) [TCMDC-123672],2.226
19,O=C(c1cc(-c2ccccc2O)on1)N1CCN(C(c2ccccc2)c2ccccc2)CC1 [TCMDC-125470],18.53
20,CC(=O)c1ccc2nc[nH]c(=O)c2c1 [TCMDC-138172],115.1
21,Cc1cc(Nc2ccc3c(c2)CCC3)n2ncnc2n1 [TCMDC-123574],8.317
22,O=C(Cc1cccc(Cl)c1)Nc1cccc(-c2c[nH]c3nc(Nc4cccc(O)c4)ncc23)c1 [TCMDC-134681],-6.738
23,CCC/C=C/c1c(CNCCCNc2cc(=O)c3ccccc3[nH]2)sc(CC)c1Br [TCMDC-140971],58.98

row,SMILES,% Inhibition [%]
1,Cc1ccc(NC(=O)c2ccc3ncccc3c2)cc1OC1CCN(Cc2ccco2)C1 (stereo not drawn) [TCMDC-133985],61.5
2,O=C(c1ccc2ccccc2n1)N1CCCc2cc(Br)ccc21 [TCMDC-134838],-4.614
3,CCCCNCc1ccc(-c2nc(CN(Cc3ccc(Cl)c(Cl)c3)S(=O)(=O)c3ccc(NC(C)=O)cc3)cs2)cc1 [TCMDC-141597],93.87
4,COc1ccc(NC(=O)NC2CCN(c3ccnc4cc(Cl)ccc34)CC2)cc1 [TCMDC-133573],-92.42
5,COc1ccc(CC2(c3ccc(F)cc3)N=C(N)N(CCCc3ccc(F)c(F)c3)C2=O)cc1 (stereo not drawn) [TCMDC-136542],-2.474
6,Cc1cccc(-c2nn(-c3ccccc3)c3[nH]c(=O)c(CN4CCSCC4)cc23)c1 [TCMDC-124897],84.44
7,Cc1cccc2nc(-c3ccc(-c4ccc(CNCc5cnn(-c6ccccc6)n5)cc4)cc3)[nH]c12.O=C(O)C(F)(F)F [TCMDC-132974],25.92
8,CC(N)(Cc1ccc(O)cc1)c1nn[nH]n1 (stereo not drawn) [TCMDC-131387],-7.705
9,Cc1[nH]c2c(C)cc(NS(C)(=O)=O)cc2c1C1CCN(CC2CCN(C(=O)/C=C/c3ccc(Cl)c(Cl)c3)CC2)CC1 [TCMDC-140173],-57.53
10,CCCCCN1CCCN(Cc2cccc(NC(=O)c3ccc(-c4ccccc4)cc3)c2)CC1 [TCMDC-141845],-85.57
11,O=C(NCc1cccc(OC(F)(F)F)c1)c1cnc2c(c1)nc(-c1cnc(-c3ccccc3)[nH]1)n2CCc1cnc[nH]1 [TCMDC-139690],-64.98
12,CCNC(=O)Nc1cccc(-c2cccc(-c3nc4c(C)cccc4[nH]3)c2)c1 [TCMDC-133172],-6.099
13,CCOc1cc(Cc2cnc(N)nc2N)cc(OCC)c1O [TCMDC-137181],40.77
14,CN(C)S(=O)(=O)c1ccc(C(=O)N(c2nc(-c3ccccc3)cs2)C2CCCCC2)cc1 [TCMDC-123561],-34.43
15,CN(Cc1ccc(C#N)cc1)C1CCN(c2cc(NC(=O)c3ccc(F)cc3)ccn2)CC1 [TCMDC-134978],9.957
16,CCCCC(=O)Nc1nonc1-c1ccc(OCC)c(OCC)c1 [TCMDC-125071],74.8
17,O=C(/C=C/c1ccc(Cl)c(Cl)c1)N1CCC(CN2CCC(c3c[nH]c4cnccc34)CC2)CC1 [TCMDC-140135],46.53
18,O=C(NC1CCN(Cc2ccccc2)CC1)c1cccc(-c2cc3cc(Cl)c(Cl)cc3[nH]2)c1 [TCMDC-141290],-1.614
19,O=c1ccc(CNc2nc(NCCc3ccccc3)nc3ccc(Cl)cc23)c[nH]1 [TCMDC-136489],35.37
20,Cc1sc2ncnc(Sc3nnc(N)s3)c2c1C [TCMDC-124542],96.33
21,O=C(CCCCCNC(=O)c1ccc(O)c(-c2ccc(Cl)c(Cl)c2)c1)NCCN1CCOCC1 [TCMDC-140848],9.445
22,CC(C)c1ccc(-c2noc(SCC(=O)N3CCCCC3C)n2)cc1 (stereo not drawn) [TCMDC-124745],-11.89
23,CC1(C)N=C(N)N=C(N)C1c1ccc(Cl)cc1 (stereo not drawn) [TCMDC-137610],17.18
